The text below walks through data of paper PMC4081100, “A DNA-binding-site landscape and regulatory network analysis for NAC transcription factors in Arabidopsis thaliana”.

Test in all cases: universal protein binding microarray (PBM); transcription factors of Arabidopsis thaliana; high values mean tight binding
What all share (conditions): protein: recombinant; tags: GST; chain copies: 2; dsDNA, one strand shown

The target in one assay is T1, GST-ANAC092(1-176) (Arabidopsis thaliana, UniProt Q9FKA0 1-176).
T1 sequence: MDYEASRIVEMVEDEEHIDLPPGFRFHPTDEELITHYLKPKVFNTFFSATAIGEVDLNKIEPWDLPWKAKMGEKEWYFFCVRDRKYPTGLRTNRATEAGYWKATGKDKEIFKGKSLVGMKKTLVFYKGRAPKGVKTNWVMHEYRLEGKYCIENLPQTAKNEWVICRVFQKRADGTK
A digest of the protocol:
(§1)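 GST-tagged NAC-domain, full-length or DNA-binding-domain proteins were induced in cells, with zinc acetate added for zinc-finger proteins. They were purified on glutathione–Sepharose 4B and quantified by A280 or anti-GST western blot. Each was applied at 200 to 500 nM final, in duplicate, to custom all-10-mer Agilent 4 × 180K arrays made double-stranded by primer extension, with gapped and ungapped 8-mers scored. Binding is the normalised enrichment score (E-score).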

Another assay has as its target GST-NTL6(1-168) (Arabidopsis thaliana, UniProt Q9SCK6 1-168). A digest of the protocol:
as §1

The target of another assay is T2, GST-ANAC019 NAC domain (Arabidopsis thaliana, UniProt Q9C932 14-162).
T2 sequence: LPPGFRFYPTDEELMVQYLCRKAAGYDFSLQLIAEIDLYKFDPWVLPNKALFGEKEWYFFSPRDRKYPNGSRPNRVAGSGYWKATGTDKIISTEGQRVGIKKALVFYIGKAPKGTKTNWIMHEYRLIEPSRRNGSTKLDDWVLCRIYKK
A digest of the protocol:
as §1

For the next assay, the target named is T3, GST-ANAC055(1-171) (Arabidopsis thaliana, UniProt Q9LDY8 1-171).
T3 sequence: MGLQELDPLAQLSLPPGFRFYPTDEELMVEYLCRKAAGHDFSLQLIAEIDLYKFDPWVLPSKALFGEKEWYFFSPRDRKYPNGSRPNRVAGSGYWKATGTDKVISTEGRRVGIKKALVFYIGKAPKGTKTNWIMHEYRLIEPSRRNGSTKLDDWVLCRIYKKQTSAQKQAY
A digest of the protocol:
as §1

The next assay has as its target T4, GST-ATAF1 NAC domain (Arabidopsis thaliana, UniProt Q39013 7-158).
T4 sequence: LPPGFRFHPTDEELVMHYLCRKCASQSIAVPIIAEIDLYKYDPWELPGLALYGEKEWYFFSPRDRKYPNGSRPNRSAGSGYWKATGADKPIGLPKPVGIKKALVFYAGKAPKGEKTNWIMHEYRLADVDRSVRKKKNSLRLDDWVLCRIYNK
A digest of the protocol:
as §1

Assay [1] addresses T5, GST-ANAC092(1-285) full length (Arabidopsis thaliana, UniProt Q9FKA0 1-285).
T5 sequence: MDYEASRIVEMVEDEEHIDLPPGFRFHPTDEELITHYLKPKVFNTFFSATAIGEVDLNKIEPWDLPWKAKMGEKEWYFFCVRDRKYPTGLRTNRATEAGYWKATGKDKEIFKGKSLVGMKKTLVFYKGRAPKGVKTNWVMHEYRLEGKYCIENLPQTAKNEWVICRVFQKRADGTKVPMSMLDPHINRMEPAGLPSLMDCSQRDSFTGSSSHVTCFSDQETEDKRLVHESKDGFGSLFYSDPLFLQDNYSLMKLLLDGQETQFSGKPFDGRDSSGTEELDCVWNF
A digest of the protocol:
as §1

The target of a further assay is T6, GST-NAP(1-166) (Arabidopsis thaliana, UniProt O49255 1-166).
T6 sequence: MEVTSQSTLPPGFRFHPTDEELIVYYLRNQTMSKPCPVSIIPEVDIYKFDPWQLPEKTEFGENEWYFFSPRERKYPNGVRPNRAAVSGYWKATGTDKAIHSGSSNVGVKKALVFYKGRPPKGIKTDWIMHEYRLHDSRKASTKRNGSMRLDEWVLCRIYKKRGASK
A digest of the protocol:
as §1

A further assay concerns the target T7, GST-NST2(1-184) (Arabidopsis thaliana, UniProt Q9M274 1-184).
T7 sequence: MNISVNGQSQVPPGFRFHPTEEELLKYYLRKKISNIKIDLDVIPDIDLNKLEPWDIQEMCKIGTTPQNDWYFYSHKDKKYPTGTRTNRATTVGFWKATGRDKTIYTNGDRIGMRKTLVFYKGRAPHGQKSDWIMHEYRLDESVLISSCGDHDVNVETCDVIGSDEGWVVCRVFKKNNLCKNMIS
A digest of the protocol:
as §1

The target in another assay is T8, GST-NTL8 NAC domain (Arabidopsis thaliana, UniProt Q9XIN7 14-156).
T8 sequence: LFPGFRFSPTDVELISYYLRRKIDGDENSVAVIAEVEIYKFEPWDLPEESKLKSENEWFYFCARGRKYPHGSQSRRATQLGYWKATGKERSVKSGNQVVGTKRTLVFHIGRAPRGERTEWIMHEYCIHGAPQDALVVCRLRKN
A digest of the protocol:
as §1

For the next assay, the target named is T9, GST-SND1(1-203) (Arabidopsis thaliana, UniProt Q9LPI7 1-203).
T9 sequence: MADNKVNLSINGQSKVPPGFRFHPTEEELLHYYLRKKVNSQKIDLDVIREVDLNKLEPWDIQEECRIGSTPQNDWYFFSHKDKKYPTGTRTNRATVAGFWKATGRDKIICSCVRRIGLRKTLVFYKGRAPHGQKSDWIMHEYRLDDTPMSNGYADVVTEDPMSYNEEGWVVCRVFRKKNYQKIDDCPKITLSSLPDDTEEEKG
A digest of the protocol: as §1

For another assay, the target named is T10, GST-VND3 NAC domain (Arabidopsis thaliana, UniProt Q9FH59 12-162).
T10 sequence: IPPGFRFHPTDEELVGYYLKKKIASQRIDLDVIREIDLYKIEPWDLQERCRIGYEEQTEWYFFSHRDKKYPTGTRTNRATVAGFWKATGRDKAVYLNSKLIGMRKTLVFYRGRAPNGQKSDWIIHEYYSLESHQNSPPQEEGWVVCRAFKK
A digest of the protocol: as §1

A further assay has as its target T11, GST-VND7 NAC domain (Arabidopsis thaliana, UniProt Q9C8W9 9-158).
T11 sequence: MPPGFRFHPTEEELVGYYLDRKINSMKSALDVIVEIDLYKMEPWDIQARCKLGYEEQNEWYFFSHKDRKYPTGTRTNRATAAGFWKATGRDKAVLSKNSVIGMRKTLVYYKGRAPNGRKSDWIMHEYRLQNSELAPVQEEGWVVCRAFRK
A digest of the protocol:
as §1

GST-NTL6(1-168), sequence (Q9SCK6 1-168): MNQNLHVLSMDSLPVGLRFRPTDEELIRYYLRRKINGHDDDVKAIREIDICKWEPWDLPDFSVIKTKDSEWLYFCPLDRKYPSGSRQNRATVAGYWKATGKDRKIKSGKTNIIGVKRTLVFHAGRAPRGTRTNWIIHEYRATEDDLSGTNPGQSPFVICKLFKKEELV

AGGAAACG: the binding signal with GST-ANAC092(1-176) came out at 0.207 E-score; in the assay with GST-NTL6(1-168) it was 0.125 E-score; with GST-ANAC019 NAC domain it was 0.0614 E-score; with GST-ANAC055(1-171) it was 0.149 E-score; with GST-ATAF1 NAC domain, 0.208 E-score; in assay [1], 0.132 E-score. In addition, the binding signal is 0.183 E-score with GST-NAP(1-166); 0.132 E-score with GST-NST2(1-184); 0.451 E-score in the assay with GST-NTL8 NAC domain; 0.224 E-score with GST-SND1(1-203); 0.109 E-score in the assay with GST-VND3 NAC domain; 0.112 E-score in the assay with GST-VND7 NAC domain.
With GTTGCGTA, the binding signal in the assay with GST-ANAC092(1-176) came out at 0.486 E-score; with GST-NTL6(1-168), 0.184 E-score; with GST-ANAC019 NAC domain, 0.461 E-score; in the assay with GST-ANAC055(1-171) it was 0.431 E-score; with GST-ATAF1 NAC domain, 0.415 E-score; in [1] it was 0.49 E-score. Besides, the binding signal with GST-NAP(1-166) turned out to be 0.477 E-score; in the assay with GST-NST2(1-184), 0.465 E-score; in the assay with GST-NTL8 NAC domain, 0.216 E-score; with GST-SND1(1-203), 0.495 E-score; with GST-VND3 NAC domain, 0.452 E-score; in the assay with GST-VND7 NAC domain, 0.466 E-score.
On to ATGACGTA, for which the binding signal was 0.443 E-score in the assay with GST-ANAC092(1-176); 0.0683 E-score in the assay with GST-NTL6(1-168); 0.372 E-score with GST-ANAC019 NAC domain; 0.346 E-score with GST-ANAC055(1-171); 0.374 E-score in the assay with GST-ATAF1 NAC domain; 0.437 E-score in [1]. Besides, the binding signal turned out to be 0.404 E-score with GST-NAP(1-166); 0.317 E-score in the assay with GST-NST2(1-184); 0.098 E-score with GST-NTL8 NAC domain; 0.446 E-score with GST-SND1(1-203); 0.437 E-score with GST-VND3 NAC domain; 0.386 E-score in the assay with GST-VND7 NAC domain.
In the case of GCAAGGAA, the binding signal with GST-ANAC092(1-176) was found to be 0.345 E-score; with GST-NTL6(1-168) it was 0.418 E-score; in the assay with GST-ANAC019 NAC domain, 0.185 E-score; in the assay with GST-ANAC055(1-171), 0.211 E-score; with GST-ATAF1 NAC domain, 0.18 E-score; in [1], 0.371 E-score. Further, the binding signal with GST-NAP(1-166) was 0.133 E-score; in the assay with GST-NST2(1-184), 0.175 E-score; with GST-NTL8 NAC domain it was 0.431 E-score; with GST-SND1(1-203) it was 0.276 E-score; with GST-VND3 NAC domain it was 0.187 E-score; with GST-VND7 NAC domain it was 0.229 E-score.
Consider GTTACGTA, for which the binding signal in the assay with GST-ANAC092(1-176) is 0.463 E-score; with GST-NTL6(1-168), 0.214 E-score; with GST-ANAC019 NAC domain, 0.482 E-score; with GST-ANAC055(1-171), 0.473 E-score; with GST-ATAF1 NAC domain, 0.463 E-score; in [1], 0.456 E-score. Also, the binding signal stood at 0.483 E-score with GST-NAP(1-166); 0.337 E-score with GST-NST2(1-184); 0.319 E-score with GST-NTL8 NAC domain; 0.442 E-score in the assay with GST-SND1(1-203); 0.471 E-score in the assay with GST-VND3 NAC domain; 0.477 E-score with GST-VND7 NAC domain.
In the case of GTTAAGCA, the binding signal with GST-ANAC092(1-176) was 0.131 E-score; with GST-NTL6(1-168), 0.408 E-score; with GST-ANAC019 NAC domain, 0.0907 E-score; with GST-ANAC055(1-171), 0.0654 E-score; with GST-ATAF1 NAC domain it was 0.119 E-score; in [1], 0.153 E-score. The binding signal is 0.209 E-score in the assay with GST-NST2(1-184), 0.223 E-score in the assay with GST-SND1(1-203), 0.143 E-score in the assay with GST-VND3 NAC domain and 0.0676 E-score in the assay with GST-VND7 NAC domain.
As to CCACGCAA, the binding signal with GST-ANAC092(1-176) came to 0.472 E-score; with GST-NTL6(1-168) it was 0.116 E-score; with GST-ANAC019 NAC domain, 0.383 E-score; with GST-ANAC055(1-171), 0.363 E-score; in the assay with GST-ATAF1 NAC domain, 0.235 E-score; in assay [1], 0.474 E-score. The binding signal stood at 0.305 E-score with GST-NAP(1-166); 0.348 E-score with GST-NST2(1-184); 0.0836 E-score with GST-NTL8 NAC domain; 0.41 E-score with GST-SND1(1-203); 0.354 E-score in the assay with GST-VND3 NAC domain; 0.337 E-score with GST-VND7 NAC domain.
